Each structure is given as a SMILES string. Several values for one entry are separate records, joined by “and”; a condition that tells them apart may be missing. Equal entries are not always repeated. Records with an inconclusive call do not appear. More than one record can exist for a structure, and the calls need not agree. Activity calls are given as the source filed them. Unless noted, calls come from the whole dose curve; as a rule, active = well fitted curve in the direction sought with a large enough effect in the repeat runs; inconclusive = weak or mixed curves; inactive = no such curve, though single readings can be large; an effect the other way counts as inactive or inconclusive.

The nature of assay [1]: qHTS assay to identify small molecule agonists of the RXR signaling pathway - cell viability counter screen (AID 1159529). Note: nearly all actives have a fitted effect of over 50% in size. Note: potency is the fitted concentration of half-maximal effect. The method in brief: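 In this parallel viability measure, GeneBLAzer RXR-alpha HEK 293T cells (2% charcoal-stripped FBS) were given a 5 hr preincubation, treated with compounds 16 hr at 37 C, and read by CellTiter-Glo luminescence.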
Assay [2] is described as follows: qHTS assay to identify small molecule antagonists of the retinoid acid receptor (RAR) signaling pathway - cell viability counter screen (AID 1159551). Note: nearly all actives have a fitted effect of over 35% in size. Note: potency is the fitted concentration of half-maximal effect. The method in brief: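 Luminescent ATP quantitation (CellTiter-Glo) gave cell viability in C3RL4 cells exposed to test chemicals for 6 h at 37 C alongside 1 uM final retinol.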
For orientation: In qHTS, concentration-response curves come from the screen itself.

Assay [3] can be described thus: qHTS assay to identify small molecule antagonists of the retinoic acid receptor (RAR) signaling pathway (AID 1159552; note: nearly all actives have a fitted effect of over 50% in size; note: potency is the fitted concentration of half-maximal effect). The procedure, abridged: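 C3RL4 RARE-luc cells, overnight plating; retinol 1 uM final added right after compound; 6 hr 37 C; luciferase read at 30 min RT.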
Assay [4] can be described thus: qHTS assay to identify small molecule agonists of the retinoic acid receptor (RAR) signaling pathway (AID 1159553). Note: potency is the fitted concentration of half-maximal effect. The method in brief: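 Luminescence from a RARE-driven luciferase reporter in C3RL4 cells served as the read-out, measured after 30 min with detection reagent at room temperature. Compounds in DMSO were applied for 6 hr at 37 C following overnight seeding.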

A short description of assay [5]: qHTS assay to identify small molecule antagonists of the estrogen related receptor (ERR) signaling pathway from Tox21 library - cell viability counter screen (AID 1224834). Note: nearly all actives have a fitted effect of over 30% in size. Note: potency is the fitted concentration of half-maximal effect. The method in brief: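 Fluorescence from CellTiter-Fluor gives the viability read-out, taken 30 min after reagent addition. Before that, ERR cells seeded 6 h earlier were incubated with compounds for 17.5 h at 37 C.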

The target in assay [6] is Luciferin 4-monooxygenase (Photinus pyralis) (UniProt P08659). The assay can be described thus: qHTS assay to identify small molecule inhibitors of firefly luciferase (AID 1224835). Note: nearly all actives have a fitted effect of over 25% in size. Note: potency is the fitted concentration of half-maximal effect. The method in brief:
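Inhibition of purified Photinus luciferase is measured by luminescence. Substrate levels (D-luciferin, ATP) sit at their KM values. Each compound is tested in a concentration series.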

Assay [7] in a line: qHTS assay to identify small molecule antagonists of the constitutive androstane receptor (CAR) signaling pathway - cell viability counter screen (AID 1224837). Note: nearly all actives have a fitted effect of over 45% in size. Note: potency is the fitted concentration of half-maximal effect. The procedure, abridged:
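HepG2-CYP2B6-hCAR cells, 2500/well, 4 hr pre-incubation; compound titration, 15 conc.; CITCO 50 nM final; 23 hr, 37 C/5% CO2; CellTiter-Fluor, fluorescence intensity.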

For assay [8], the target named is Nuclear receptor subfamily 1 group I member 3 (Homo sapiens) (UniProt Q14994). The assay can be described thus: qHTS assay to identify small molecule antagonists of the constitutive androstane receptor (CAR) signaling pathway (AID 1224838).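 Note: HepG2 cells stably expressing hCAR with CYP2B6 luciferase reporter stimulated by CITCO; nearly all actives have a fitted effect of over 40% in size.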 Note: potency is the fitted concentration of half-maximal effect. The procedure, abridged: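 HepG2-CYP2B6-hCAR cells; 4 h pre-incubation; cpd (15 conc) + CITCO 50 nM final; 24 h, 37 C/5% CO2; ONE-Glo, luminescence.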
Sequence of Nuclear receptor subfamily 1 group I member 3 (Homo sapiens) (Q14994 whole entry, looked up): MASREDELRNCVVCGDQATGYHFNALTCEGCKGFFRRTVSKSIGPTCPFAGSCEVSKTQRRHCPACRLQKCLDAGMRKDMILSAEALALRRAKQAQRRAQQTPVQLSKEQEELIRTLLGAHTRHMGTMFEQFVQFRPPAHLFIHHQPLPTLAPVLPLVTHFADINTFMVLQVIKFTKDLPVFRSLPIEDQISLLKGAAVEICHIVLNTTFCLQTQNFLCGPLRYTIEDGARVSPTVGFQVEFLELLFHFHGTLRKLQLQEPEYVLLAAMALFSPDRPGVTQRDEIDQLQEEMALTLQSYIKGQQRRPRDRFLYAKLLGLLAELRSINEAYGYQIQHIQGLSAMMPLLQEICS

Assay [9] is described as follows: qHTS assay to identify small molecule antagonists of the estrogen related receptor signaling pathway with the pleiotropic PPARgamma coactivator (PGC) from Tox21 10K library - cell viability counter screen (AID 1224840; active = well fitted cell-killing curve with a large enough effect in the repeat runs, not every such curve was filed as active; note: nearly all actives have a fitted effect of over 40% in size; note: potency is the fitted concentration of half-maximal effect). The method in brief: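 PGC/ERR cells, 2,000/well; 6 h pre-incubation 37 C/5% CO2; cpd in DMSO via pin tool; 17.5 h 37 C; CellTiter-Fluor, 30 min; fluorescence.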

For assay [10], the target named is Thyrotropin receptor (Homo sapiens) (UniProt P16473). Nature of the assay: qHTS assay to identify small molecule agonists of the thyroid stimulating hormone receptor (TSHR) signaling pathway (AID 1224843; calls by dose curve; note: nearly all actives have a fitted effect of over 45% in size; note: potency is the fitted concentration of half-maximal effect). The procedure, abridged:
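Screening of the Tox21 10K collection used HEK293 cells engineered with TSHR at 800 cells per well. After a 30-min room-temperature compound exposure, HTRF cAMP reagents were added and fluorescence recorded 1 h later.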

In assay [11] the target is Nuclear receptor subfamily 1 group I member 3 (Homo sapiens) (UniProt Q14994). The assay can be described thus: qHTS assay to identify small molecule agonists of the constitutive androstane receptor (CAR) signaling pathway (AID 1224839). Note: nearly all actives have a fitted effect of over 15% in size. Note: potency is the fitted concentration of half-maximal effect. The method in brief:
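Double-stable HepG2 cells (hCAR, CYP2B6-2.2kb) seeded 4 h before compound addition. Exposure 24 h with 0.75 uM PK11195 final. Luciferase detected by ONE-Glo.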

A short description of assay [12]: qHTS assay to identify small molecule agonists of the constitutive androstane receptor (CAR) signaling pathway - cell viability counter screen (AID 1224836). Note: nearly all actives have a fitted effect of over 45% in size. Note: potency is the fitted concentration of half-maximal effect. The procedure, abridged: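 Using CellTiter-Fluor, viability of HepG2 cells harbouring hCAR and CYP2B6-2.2kb was measured following 23 h incubation with a 15-concentration compound series plus PK11195 (0.75 uM final).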

A short description of assay [13]: qHTS assay to identify small molecule antagonists of the estrogen related receptor signaling pathway with the pleiotropic PPARgamma coactivator (PGC) cell viability counter screen (AID 1224822; note: potency is the fitted concentration of half-maximal effect). The method in brief:
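Cells: PGC/ERR, 2,000/well, 1536-well format. Pre-incubation 6 h, 37 C/5% CO2. Compound exposure 17.5 h, 37 C. Detection: CellTiter-Fluor, 30 min, fluorescence.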

The nature of assay [14]: qHTS assay to identify small molecule antagonists of the estrogen related receptor signaling pathway with the pleiotropic PPARgamma coactivator (PGC) from Tox21 10K library (AID 1224841; call rule not given here; note: actives are mostly falling curves and most rising ones were filed inactive; nearly all actives have a fitted effect of over 50% in size; note: potency is the fitted concentration of half-maximal effect). The method in brief: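 PGC/ERR cell line, 2,000 cells/well; 6 h pre-incubation 37 C/5% CO2; compounds (DMSO) pinned in; 18 h, 37 C; One-Glo, 30 min RT; luminescence.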
Assay [15] is described as follows: qHTS assay to identify small molecule agonists of the estrogen related receptor signaling pathway with the pleiotropic PPARgamma coactivator (PGC) from Tox21 10K library (AID 1224842). Note: nearly all actives have a fitted effect of over 15% in size. The procedure, abridged:
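Luminescence from One-Glo (30 min, room temperature) measured after PGC/ERR cells had 18 h at 37 C with pinned compound (23 nL in DMSO). Cells had been seeded at 2,000 per well and pre-incubated 6 h.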

Sequence of Thyrotropin receptor (Homo sapiens) (P16473 whole entry, looked up): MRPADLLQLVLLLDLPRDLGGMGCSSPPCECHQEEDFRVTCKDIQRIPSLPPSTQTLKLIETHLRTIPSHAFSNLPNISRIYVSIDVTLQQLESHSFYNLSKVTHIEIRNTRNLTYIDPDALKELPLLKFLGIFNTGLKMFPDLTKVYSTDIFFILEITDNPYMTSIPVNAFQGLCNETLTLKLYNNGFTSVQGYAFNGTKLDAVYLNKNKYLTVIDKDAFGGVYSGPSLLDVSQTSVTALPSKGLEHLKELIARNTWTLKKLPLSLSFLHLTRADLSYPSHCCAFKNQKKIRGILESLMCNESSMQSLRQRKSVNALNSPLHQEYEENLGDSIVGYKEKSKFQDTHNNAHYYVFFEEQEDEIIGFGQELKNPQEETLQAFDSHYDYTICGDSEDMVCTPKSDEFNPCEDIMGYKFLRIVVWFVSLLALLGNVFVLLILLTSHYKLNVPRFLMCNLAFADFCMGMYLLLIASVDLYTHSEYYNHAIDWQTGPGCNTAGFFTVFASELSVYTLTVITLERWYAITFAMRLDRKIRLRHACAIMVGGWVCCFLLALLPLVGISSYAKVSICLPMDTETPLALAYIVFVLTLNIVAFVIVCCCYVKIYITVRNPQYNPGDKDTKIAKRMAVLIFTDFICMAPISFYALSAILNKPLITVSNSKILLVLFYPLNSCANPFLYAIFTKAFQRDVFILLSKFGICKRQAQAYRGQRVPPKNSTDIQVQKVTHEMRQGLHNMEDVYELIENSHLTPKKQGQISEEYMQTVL
Sequence of Luciferin 4-monooxygenase (Photinus pyralis) (P08659 whole entry, looked up): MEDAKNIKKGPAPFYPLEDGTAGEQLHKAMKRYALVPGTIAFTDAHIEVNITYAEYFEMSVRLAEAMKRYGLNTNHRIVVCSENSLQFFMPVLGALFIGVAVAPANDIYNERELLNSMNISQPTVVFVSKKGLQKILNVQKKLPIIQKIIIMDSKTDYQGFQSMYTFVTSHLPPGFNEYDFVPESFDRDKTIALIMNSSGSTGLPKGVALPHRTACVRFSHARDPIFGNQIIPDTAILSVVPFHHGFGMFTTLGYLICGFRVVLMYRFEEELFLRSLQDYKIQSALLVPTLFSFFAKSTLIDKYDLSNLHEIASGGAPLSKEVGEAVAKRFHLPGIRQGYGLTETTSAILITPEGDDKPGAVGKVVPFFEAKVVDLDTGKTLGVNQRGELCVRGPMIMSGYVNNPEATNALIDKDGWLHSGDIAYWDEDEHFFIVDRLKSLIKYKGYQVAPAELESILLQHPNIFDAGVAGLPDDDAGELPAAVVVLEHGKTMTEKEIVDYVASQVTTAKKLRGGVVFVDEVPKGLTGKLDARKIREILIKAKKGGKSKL

In the case of `CCOC(=O)C1(c2ccccc2)CCN(CCC(C#N)(c2ccccc2)c2ccccc2)CC1`, the Potency result in assay [1], in assay [2], in [3], in [4], in [5] and in [6] was “inactive” throughout. Also, the Potency result in assay [7], in [8], in assay [9] and in assay [10] was “inactive” each time.

Take `NNC(=O)c1ccccc1`: the Potency result in assay [1], in assay [2], in assay [3], in assay [5], in assay [6] and in assay [8] was “inactive” throughout. Also, in [10], the Potency entry is “inactive”. The Potency is 1.77 µM (active) in assay [4] and 62.8 µM (active) in assay [11].

Regarding `CCCCCCCCCBr`, the Potency entry in [1], in [2], in assay [3], in [4], in [5] and in assay [12] was “inactive” each time. Moreover, the Potency result in assay [7], in assay [8], in [11], in assay [9] and in assay [10] was “inactive” each time.

Take `O=c1[nH]c2ccccc2n1CCCN1CCC(n2c(=O)[nH]c3cc(Cl)ccc32)CC1`: the Potency is 16.9 µM (active) in assay [1], 23.7 µM (active) in assay [13] and 29.8 µM (active) in [5]. The Potency result in assay [2], in assay [3], in assay [4], in assay [8], in [11] and in [10] was “inactive” throughout.

Regarding `Cn1cc(C2=C(c3cn(C4CCN(Cc5ccccn5)CC4)c4ccccc34)C(=O)NC2=O)c2ccccc21`, the Potency entry in assay [1], in assay [2], in assay [3], in [4], in assay [6] and in assay [7] was “inactive” in each case. In addition, the Potency result in [9] and in [10] was “inactive” each time. Besides, the Potency in assay [5] is 11.9 µM (active).

Take `COc1ccc(OC)c(CC(C)N)c1` (stereo not given): the Potency result in assay [1], in assay [2], in [3], in assay [4], in [5] and in [6] was “inactive” each time. The Potency result in assay [12], in [7], in assay [8], in assay [11], in assay [9] and in assay [10] was “inactive” in each case.

Take `C[C@H]1CC[C@@H]2[C@@H](C)[C@H]3[C@H](C[C@H]4[C@@H]5CC=C6CC(O[C@@H]7O[C@H](CO)[C@H](O)[C@H](O[C@@H]8O[C@H](CO)[C@@H](O)[C@H](O)[C@H]8O)[C@H]7O[C@H]7O[C@@H](C)[C@H](O)[C@@H](O)[C@H]7O)CC[C@]6(C)[C@H]5CC[C@]34C)N2C1` (stereo not given in full): the Potency in [1] was 14.3 µM (active); in assay [2], 25.1 µM (active); in [3] it was 28.2 µM (active); in [5] it was 22.4 µM (active); in assay [12], 22.4 µM (active); in [7], 22.4 µM (active). The Potency in assay [8] and in assay [9] was 22.4 µM (active) in each case. In addition, the Potency entry in [4], in [6], in assay [11] and in assay [14] was “inactive” throughout.

As to `CCCN(CC)CC1COC2(CCC(C(C)(C)C)CC2)O1` (stereo not given), the Potency result in [1], in assay [2], in [3], in assay [4], in assay [5] and in [6] was “inactive” throughout. Moreover, the Potency entry in [12], in assay [7], in [8], in assay [11], in [9] and in assay [10] was “inactive” in each case.

On to `CC(C)CCCCCOC(=O)c1ccccc1C(=O)OCCCCCC(C)C`, for which the Potency result in assay [1], in assay [2], in assay [3], in assay [4], in [5] and in assay [6] was “inactive” each time. In addition, the Potency result in assay [12], in assay [7], in assay [8], in [11], in assay [9] and in assay [10] was “inactive” throughout.

As for `CCCN(CCC)CCc1c[nH]c2ccccc12`, the Potency result in assay [1], in assay [2], in assay [3], in [4], in [5] and in assay [6] was “inactive” each time. For the same molecule, the Potency entry in [12], in assay [7], in assay [8], in assay [11], in assay [9] and in assay [10] was “inactive” in each case.

Take `CC(C)[C@H](C(=O)OC(C#N)c1cccc(Oc2ccccc2)c1)c1ccc(OC(F)F)cc1` (stereo not given in full): the Potency entry in assay [1], in assay [2], in [3], in assay [4], in assay [5] and in assay [6] was “inactive” each time. Besides, the Potency result in assay [12], in assay [7], in [8], in assay [11], in [9] and in assay [15] was “inactive” in each case. Also, in assay [10], the Potency result was “inactive”.

For the molecule `c1ccc2cc3c(cc2c1)-c1cccc2cccc-3c12`, the Potency entry in [1], in assay [2], in [3], in assay [4], in [5] and in [6] was “inactive” throughout. Besides, the Potency entry in assay [12], in assay [7], in assay [8], in [14] and in assay [15] was “inactive” throughout. In [11], the Potency was 0.955 µM (active).

For `CN(C)C1CSSSC1`, the Potency result in assay [1], in assay [2], in assay [3], in assay [4], in [5] and in [12] was “inactive” each time. For the same molecule, the Potency result in assay [7], in assay [8], in [11] and in assay [9] was “inactive” each time.

With `CCOP(=S)(OCC)OC(Cl)C(Cl)(Cl)Cl` (stereo not given), the Potency entry in assay [1], in [2], in assay [3], in [4], in [5] and in assay [12] was “inactive” in each case. Further, the Potency entry in assay [7], in [8], in assay [9], in assay [14], in assay [15] and in [10] was “inactive” each time.

With `CC(C)(C)OO`, the Potency result in assay [1], in assay [2], in [3], in assay [4], in assay [5] and in [6] was “inactive” in each case. The Potency entry in assay [12], in assay [7], in [8], in [11], in assay [9] and in [10] was “inactive” in each case.

For the molecule `Clc1ccc(C(Cl)(Cl)Cl)c(Cl)c1`, the results for the Potency in [1] and in assay [14] were 19.6 µM (active) and 61.6 µM (active), respectively. Further, the Potency entry in assay [2], in [3], in assay [4], in [6], in assay [12] and in [7] was “inactive” throughout. For the same molecule, the Potency result in [8], in assay [11], in assay [9] and in assay [10] was “inactive” each time.

Take `CC(C)CC(C)(c1ccc(O)cc1)c1ccc(O)cc1`: the Potency was 55.1 µM (active) and 49 µM (active) in assay [1]; 48.7 µM (active) in assay [5]; 2.44 µM (active) in assay [8]; 6.87 µM (active) and 2.17 µM (active) in assay [11]; 54.6 µM (active) in assay [14]; 48.7 µM (active) and inactive in [10]. Also, the Potency result in [2], in [3], in assay [4], in assay [6] and in assay [15] was “inactive” in each case.

For `Oc1c(Cl)c(Cl)cc(Cl)c1Cl`, the Potency in assay [1] was 7.55 µM (active); in [3], 66.7 µM (active); in [6], 87 µM (active); in [14], 53 µM (active). Also, the Potency result in assay [2], in [4], in [7], in [8], in assay [11] and in assay [10] was “inactive” each time.

On to `N#CC(Cl)Cl`, for which the Potency entry in assay [1], in assay [2], in assay [3], in assay [5], in assay [6] and in assay [7] was “inactive” each time. Besides, the Potency result in [9], in assay [15] and in [10] was “inactive” throughout. The Potency in assay [4] is 47.3 µM (active).

Values taken from PubChem BioAssay (Tox21).
